Source: PubChem BioAssay (NCATS)
Results filed as inconclusive are left out. Calls of active or inactive are those of the source. Calls follow the shape of the dose curve; as a rule, active = well fitted curve in the direction sought with a large enough effect; inconclusive = small, poorly fitted or top-dose-only effect, or another doubt; inactive = no such curve, though single readings can be large; an effect the other way counts as inactive or inconclusive.

Legend:
[1] = qHTS of pediatric cancer cell lines to identify multiple opportunities for drug repurposing: Confirmatory screen for BT-37 cells (AID 1347117); settings: BT-37 pediatric cancer cells, viability;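 also: potency is read from the fitted curve at half-maximal effect; viability measured after 48 h of compound exposure; nearly all actives have a fitted effect of over 55% in size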
How it was run: (§1)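 Viability after 48 h compound treatment at 37C, 500-1,000 cells/well, read as ATP luminescence with CellTiter-Glo. Primary screens used 11-point (MIPE, 0.78 nM-46 µM) or 8-point (NPC, 0.59 nM-46 µM) final concentrations; follow-up screens used 11-point dilutions.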

[2] = qHTS of pediatric cancer cell lines to identify multiple opportunities for drug repurposing: Confirmatory screen for TC32 cells (AID 1347118); settings: TC32 Ewing sarcoma cells viability qHTS;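 also: potency is read from the fitted curve at half-maximal effect; cells exposed to compound for 48 h before the read; nearly all actives have a fitted effect of over 65% in size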
How it was run: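 qHTS, TC32, 48 h drug treatment, CellTiter-Glo luminescence as a proxy for metabolically active cells; primary top concentration 46 µM (MIPE 11-pt, NPC 8-pt); confirmatory 11-pt.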

[3] = qHTS of pediatric cancer cell lines to identify multiple opportunities for drug repurposing: Confirmatory screen for MG 63 (6-TG R) cells (AID 1347119); settings: MG-63 (6-TG resistant) osteosarcoma viability; series mostly up to 95.5 µM; also: nearly all actives have a fitted effect of over 55% in size; also: potency is read from the fitted curve at half-maximal effect
How it was run: as §1

[4] = qHTS of pediatric cancer cell lines to identify multiple opportunities for drug repurposing: Confirmatory screen for Rh41 cells (AID 1347123); settings: Rh41 rhabdomyosarcoma cells, viability/cytotoxicity qHTS; series mostly up to 97.2 µM;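 also: 48 h compound exposure; nearly all actives have a fitted effect of over 60% in size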; also: potency is read from the fitted curve at half-maximal effect
How it was run: as §1

[5] = qHTS of pediatric cancer cell lines to identify multiple opportunities for drug repurposing: Confirmatory screen for RD cells (AID 1347124); settings: RD rhabdomyosarcoma cell viability; series mostly up to 97.2 µM;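 also: cells exposed to compound for 48 h before viability readout; nearly all actives have a fitted effect of over 65% in size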
How it was run: as §1

[6] = qHTS of pediatric cancer cell lines to identify multiple opportunities for drug repurposing: Confirmatory screen for Rh30 cells (AID 1347126); settings: Rh30 rhabdomyosarcoma cell viability; series mostly up to 97.2 µM; also: nearly all actives have a fitted effect of over 55% in size; also: potency is read from the fitted curve at half-maximal effect
How it was run: as §1

[7] = qHTS of pediatric cancer cell lines to identify multiple opportunities for drug repurposing: Confirmatory screen for OHS-50 cells (AID 1347128); settings: OHS-50 osteosarcoma cells viability; series mostly up to 45.9 µM;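 also: compound exposure lasted 48 h at 37 degrees C; nearly all actives have a fitted effect of over 55% in size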; also: potency is read from the fitted curve at half-maximal effect
How it was run: as §1

[8] = qHTS of pediatric cancer cell lines to identify multiple opportunities for drug repurposing: Confirmatory screen for SK-N-SH cells (AID 1347129); settings: SK-N-SH neuroblastoma cell viability; series mostly up to 97.6 µM;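 also: cells exposed to compound for 48 h before viability read; nearly all actives have a fitted effect of over 60% in size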; also: potency is read from the fitted curve at half-maximal effect
How it was run: as §1

[9] = tested on: Zika virus NS2B-NS3 protease; experiment: Primary screen GU AMC qHTS for Zika virus inhibitors (AID 1347154); settings: Zika NS2B-NS3 unlinked protease, AMC fluorogenic substrate; series mostly up to 54.1 µM; also: nearly all actives have a fitted effect of over 70% in size; also: potency is read from the fitted curve at half-maximal effect
How it was run: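 Unlinked Zika NS2B hydrophilic domain–NS3 protease complex at 25 nM in 10 mM Tris-HCl pH 8.0, 0.01% Tween 20, with an AMC peptide substrate. Fluorescence change (340/450 nm) over 15 min at room temperature, normalized to controls, fitted to 4-parameter Hill.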

[10] = molecular target: N-terminal Xaa-Pro-Lys N-methyltransferase 1 (Homo sapiens) (UniProt Q9BV86); experiment: qHTS Assay for Inhibitors of N-terminal methyltransferase 1 (NTMT1): LOPAC validation of the NTMT1 SAHH-coupled ThioGlo3 Assay (AID 1347143); settings: recombinant NTMT1, SAHH-coupled ThioGlo3 fluorescence; series mostly up to 114 µM;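 also: SAH from peptide methylation measured as thiol fluorescence via SAHH coupling and ThioGlo3; nearly all actives have a fitted effect of over 70% in size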; also: potency is read from the fitted curve at half-maximal effect
N-terminal Xaa-Pro-Lys N-methyltransferase 1 (Homo sapiens), sequence (Q9BV86 whole entry, looked up): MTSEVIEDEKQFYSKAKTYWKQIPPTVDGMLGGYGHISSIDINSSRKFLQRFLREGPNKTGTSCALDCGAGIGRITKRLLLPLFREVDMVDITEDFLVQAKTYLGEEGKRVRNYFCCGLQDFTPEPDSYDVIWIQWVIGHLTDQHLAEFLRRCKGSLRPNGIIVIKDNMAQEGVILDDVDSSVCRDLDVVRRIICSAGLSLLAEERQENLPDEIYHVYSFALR
How it was run: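 Recombinant human NTMT1 (125nM) was pre-incubated 1 min at room temperature with compounds over a concentration range, then a mix of 100uM SAM, 10uM SAHH and 15uM ThioGlo3 (concentrations in added reagent) was added. ThioGlo3 fluorescence (ex 340/em 450nm) after 30 min was normalized to the initial reading.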

[11] = qHTS of pediatric cancer cell lines to identify multiple opportunities for drug repurposing: Confirmatory screen for control Hh wild type fibroblast cells (AID 1347121); settings: viability qHTS; series mostly up to 45.9 µM; also: nearly all actives have a fitted effect of over 70% in size
How it was run: as §1

[12] = qHTS of pediatric cancer cell lines to identify multiple opportunities for drug repurposing: Confirmatory screen for U-2 OS cells (AID 1347122); settings: U-2 OS osteosarcoma cell viability; series mostly up to 45.9 µM; also: nearly all actives have a fitted effect of over 65% in size
How it was run: as §1

[13] = qHTS of pediatric cancer cell lines to identify multiple opportunities for drug repurposing: Confirmatory screen for Rh18 cells (AID 1347125); settings: Rh18 rhabdomyosarcoma cells, viability; series mostly up to 45.9 µM; also: nearly all actives have a fitted effect of over 55% in size
How it was run: as §1

Measured: Potency

N=C1N=C(N)c2cc3ccccc3cc21
active: [1] 38 µM | [2] 17 µM | [3] 19.1 µM | [4] 30.2 µM | [6] 47.9 µM | [7] 42.7 µM | [8] 38.2 µM | [9] 23.3 µM
inactive: [5]

CNC(=O)[C@H]1O[C@@H](n2cnc3c(NCc4ccc(N)cc4)ncnc32)[C@H](O)C1O (stereo partly specified)
inactive: [10]

CCOC(=O)c1ccccc1O
active: [2] 1.47 µM
inactive: [11] | [12] | [4] | [7] | [8] | [9]

O=c1cc(-c2ccccc2)oc2c(O)c(O)ccc12
active: [10] 56.2 µM

Nc1ccc([N+](=O)[O-])cc1O
inactive: [3] | [11] | [12] | [4] | [13] | [6] | [7] | [8] | [9]
active: [2] 7.59 µM

O=[N+]([O-])c1ccc(CSc2ncnc3c2ncn3[C@@H]2O[C@H](CO)C(O)[C@H]2O)cc1 (stereo partly specified)
inactive: [10]

COc1cccc2c1C(=O)c1c(O)c3c(c(O)c1C2=O)C[C@@](O)(C(=O)CO)C[C@@H]3O[C@H]1C[C@H](N)[C@H](O[C@@H]2CCCCO2)[C@H](C)O1
active: [1] 1.17 µM | [2] 0.465 µM | [4] 2.93 µM | [6] 5.85 µM | [8] 2.35 µM

Nc1nc(Nc2ccccc2)nc2c1ncn2[C@@H]1O[C@H](CO)C(O)[C@H]1O (stereo partly specified)
active: [10] 39.8 µM

NC(=O)C1=CN(C2OC(COP(=O)(O)OP(=O)(O)OC[C@H]3O[C@@H](n4cnc5c(N)ncnc54)[C@H](OP(=O)(O)O)C3O)C(O)C2O)C=CC1 (stereo partly specified)
inactive: [10]
